# From PubChem BioAssay
# WRN helicase inh – inhibitors of human WRN helicase; Q14191; WRN helicase unwinding, fluorescent forked duplex, kinetic; Potency, µM (doses to about 114 µM), usual class: inhibitors; actives 0.46% (n = 360,000); also: nearly all actives have a fitted effect of over 55% in size
#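 WRN at 20 nM final preincubated with compound 15 min at room temperature; reaction started with 100 nM fluorophore/quencher forked duplex oligonucleotide and 2 mM ATP final. Unwinding followed kinetically by red fluorescence (ex 525, em 598 nm).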
# Pol kappa inh – inhibitors of human DNA polymerase kappa. Q9UBT6. purified Pol kappa, fluorescent DNA synthesis assay, 10 min. Potency, µM (series often up to 107 µM), usual class: inhibitors. actives 0.53% (n = 400,000)
#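 Here, compound and 10 nM enzyme are combined for 15 min at room temperature; adding 50 nM substrate (final) starts DNA synthesis, tracked by fluorescence at 0 and 10 min against buffer-only wells.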
# Pol eta inh – DNA polymerase eta (human) inhibition; Q9Y253; recombinant Pol eta, fluorescent DNA replication assay; Potency, µM (top dose mostly 114 µM), actives largely listed as inhibitors; actives 1.2% (n = 390,000)
# Target sequence (Q9Y253 whole entry, looked up): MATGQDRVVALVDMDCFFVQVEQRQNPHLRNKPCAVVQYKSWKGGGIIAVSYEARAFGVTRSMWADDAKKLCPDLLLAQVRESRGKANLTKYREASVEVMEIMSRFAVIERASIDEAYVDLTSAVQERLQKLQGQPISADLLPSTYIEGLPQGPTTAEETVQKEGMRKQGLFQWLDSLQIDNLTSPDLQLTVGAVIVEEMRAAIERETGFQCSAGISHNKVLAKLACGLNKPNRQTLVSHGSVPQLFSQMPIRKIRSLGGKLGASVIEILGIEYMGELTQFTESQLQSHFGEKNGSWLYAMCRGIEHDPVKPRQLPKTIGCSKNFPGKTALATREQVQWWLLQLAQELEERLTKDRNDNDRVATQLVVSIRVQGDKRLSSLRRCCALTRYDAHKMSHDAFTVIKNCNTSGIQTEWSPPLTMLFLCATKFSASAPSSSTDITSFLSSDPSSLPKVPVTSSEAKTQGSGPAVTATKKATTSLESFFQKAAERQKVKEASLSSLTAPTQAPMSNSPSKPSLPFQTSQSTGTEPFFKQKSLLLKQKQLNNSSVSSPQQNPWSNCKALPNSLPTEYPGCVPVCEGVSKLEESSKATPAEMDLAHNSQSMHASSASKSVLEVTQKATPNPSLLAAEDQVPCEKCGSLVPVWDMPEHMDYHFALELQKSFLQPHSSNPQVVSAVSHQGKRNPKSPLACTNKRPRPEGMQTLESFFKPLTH
#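 Pol eta (10 nM) was preincubated with compounds for 15 min at room temperature, after which fluorescent replication substrate (50 nM final) was added to start the reaction. Fluorescence was read kinetically at 0 and 10 min.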
# FEN1 inh – human FEN1 inhibition; P39748; Potency, µM (series often up to 114 µM), most hits filed as inhibitors; Recombinant FEN1 flap cleavage, fluorescence, 15 min; actives 0.35% (n = 390,000); also: nearly all actives have a fitted effect of over 65% in size
#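 Enzyme 10 nM, 15 min RT preincubation with compound; start with substrate 50 nM final; reads at 0 and 15 min; qHTS titration, four-parameter Hill fit.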
# Pol iota inh – inhibitors of human DNA polymerase iota; Pol iota fluorescent replication assay, 10 min; Potency, µM (top dose mostly 115 µM), usual class: inhibitors; actives 1% (n = 390,000); AID 588590
#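 Pol iota at 10 nM preincubated 15 min with compounds at room temperature; reaction started with fluorescent substrate, 50 nM final. Fluorescence read kinetically at 0 and 10 min; buffer-only wells as negative control.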
# Pol beta inh – DNA polymerase beta (human) inhibition | P06746 | Potency, µM (series often up to 114 µM), usual class: inhibitors | Pol beta primer extension/strand displacement, fluorescence kinetic | AID 485314 | actives 1.3% (n = 340,000)
#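 Enzyme-only controls used 10 nM Pol beta; buffer lacking enzyme served as negative control. Compound preincubated 15 min, then 50 nM substrate added; 0 and 10 min reads at room temperature.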
# Numbers stand for hits; n = inactive; u = inconclusive; x = not tested or not shown; ! = not confirmed by another sample; [ ] = remark or other dose. Hits are enriched below; roughly 2.4% of the tested compounds scored in any of these assays. Calls follow the shape of the dose curve; as a rule, active = well fitted curve in the direction sought with a large enough effect; inconclusive = small, poorly fitted or top-dose-only effect, or another doubt; inactive = no such curve, though single readings can be large; an effect the other way counts as inactive or inconclusive.
SMILES,WRN helicase inh,Pol kappa inh,Pol eta inh,FEN1 inh,Pol iota inh,Pol beta inh
COc1ccc(-c2n[nH]c(C(F)(F)F)c2-c2cc3ccccc3o2)c(O)c1,n,n,n,n,79µM,n
CC(C)Cc1oc(C(=O)O)cc1CN1CCOCC1,n,n,n,n,n,89µM
O=C(N/N=C/C(Cl)=C/c1ccc([N+](=O)[O-])cc1)C(=O)Nc1ccccc1C(=O)O,u,u,44.7µM,u,17.8µM,20µM
O=C1CC2(CCCC2)CC(=O)N1CCCCNC[C@H]1COc2ccccc2O1,x,n[19.4 µM],x,x,x,x
CC(C)Oc1cccc(C(=O)Nc2ccc(-c3nc4cc(Cl)cc(Cl)c4o3)cc2)c1,x,n,n,n,n,n
CC(/C=C/c1ccco1)=N/NC(=O)c1ccc(C)nc1,n,n,n,n,u,n
CCc1ccc(NC(=O)CSc2nc3ncccc3[nH]2)cc1,x,n,n,n,n,n
CCN(CC)CCCNC(=O)Cc1csc2nc(-c3ccc(Cl)cc3)cn12,x,n,n,n,n,n
Cc1cccc(N2CCn3c2nc2c3c(=O)n(CCc3ccccc3)c(=O)n2C)c1,x,n,n,n,n,39.8µM
COc1cc(C=C2C(=O)C=CC2=O)ccc1O,10µM,x,x,x,x,x
COc1ccc(CNC(=O)C(Cc2ccccc2)NS(=O)(=O)c2ccc3c(c2)CCN3C(C)=O)cc1 (stereo not given),x,n,n,n,u,25µM
Cc1ccc(NC(=O)CCc2nnc3ccc(NCc4ccco4)nn23)cc1F,n,n,n,n,u,n
C[n+]1ccnc2cc(Cl)ccc21,x,n,x,u,u,x
COc1ccc(S(=O)(=O)Nc2cccc(S(=O)(=O)N3CCCCCC3)c2)cc1,n,n,n,n,n,n
O=C(CCCCCNC(=O)c1ccccc1Br)N=Nc1c(O)[nH]c2ccccc12,n,n,n,n,79µM,n
COCC(=O)N1CCC[C@@]2(CCN(C(c3ccccc3)c3ccccc3)C2)C1,x,n,x,x,x,x
CC(C)(C)C(=O)OCOP(=O)(OCOC(=O)C(C)(C)C)C(C)(Oc1ccc(O)cc1)P(=O)(OCOC(=O)C(C)(C)C)OCOC(=O)C(C)(C)C,x,35.5µM,x,x,x,x
CCc1nnc(NS(=O)(=O)c2ccc(NC(=S)NC(=O)/C=C/c3ccc(C(C)C)cc3)cc2)s1,89µM,n,45µM,u,25µM,45µM
COc1ccc(CNc2nc(-c3ccccc3OC)nc3ccccc23)c(OC)c1,x,n,x,x,x,x
O=C(COC(=O)c1ccccc1)NCc1ccco1,n[11.6 µM],u,13µM,n,28µM,25µM
Cc1cccc2nc(Cn3c(=O)n(CCCC(=O)NCc4ccco4)c(=O)c4ccccc43)cc(=O)n12,u,n,u,n,u,22µM
COc1ccc(NC(=O)C2CC(c3c(F)cccc3Cl)=NO2)cc1OC (stereo not given),n[11.6 µM],n,89µM,n,n,n
Cc1cccc(C)c1NC(=O)c1oc2c(c1C)-c1nn(Cc3ccccc3)cc1CC2,x,n,n,n,n,n
COc1ccc(OC)c(CCNC(=O)CSc2ccsc2[N+](=O)[O-])c1,n,u,40µM,n,45µM,n
CCOc1cc(CNc2ccc(O)cc2)ccc1OCc1ccc(Cl)cc1Cl,u,n,18µM,n,8.9µM,u
SMILES,WRN helicase inh,Pol kappa inh,Pol eta inh,FEN1 inh,Pol iota inh,Pol beta inh
COc1ccc(C(=O)/C(=C\c2ccco2)N2C=CC=CC2=C(C#N)C#N)cc1,u,n,u,n,u,n
Cc1nc(Nc2cnc(/C=C/c3cc(C(=O)Nc4cccc(C(F)(F)F)c4)ccc3C)cn2)cc(N2CCNCC2)n1,u,n,39.8µM,79.4µM,n,39.8µM
CCN(C(=O)C1CCN(S(=O)(=O)c2ccc3c(c2)CCCN3C(=O)C2CCC2)CC1)c1cccc(C)c1,x,n,n,n,n,n
O=C1NC2c3c(I)sc(I)c3C(=O)C2O1 (stereo not given),n,n,n,n,n,x
O=C(CSc1nccn1C1CCCC1)Nc1ccccc1,x,n,x,n,n,n
CCc1ccc(-n2nc(C)c3c(C)cc(=O)n(CC(=O)Nc4ccc(C(C)=O)cc4)c32)cc1,x,n,n,n,n,n
Cc1cc(C)c(S(=O)(=O)/N=C2\C=CC(=O)C(Cl)=C2)c(C)c1,n,u,u,n,u,35µM
O=C(c1cc2cc([N+](=O)[O-])ccc2oc1=O)n1cccn1,n,79.4µM,31.6µM,n,u,31.6µM
CCc1ccc(OCC(=O)Nc2ccc(-c3nc4ccccc4o3)c(O)c2)cc1,n,n,u,n,n,2.2µM
CCOc1c(O)ccc(/C=C2\SC(=S)NC2=O)c1[N+](=O)[O-],n[11.6 µM],u,25µM,n,13µM,20µM
O=C(C1COc2ccccc2O1)N1CCCC1 (stereo not given),n,n,n,n,n,n
COc1ccccc1Oc1nc2c(c(=O)n(Cc3ccccc3F)c(=O)n2C)n1C,n,n,n,n,n,18µM
COc1cc(NC(=O)C(c2ccccc2)c2ccccc2)c(C(=O)O)cc1OC,n,n,n,n,n,n
O=C(N/N=C/c1ccc2c(c1)OCO2)c1ccc(NS(=O)(=O)c2cccs2)cc1,n,n,n,n,n,n
COc1ccc2c(c1OC)C(=O)N1C2SC[C@H]1C(=O)NCCC(C)C (stereo not given in full),n,n,n,n,u,n
COc1cc(/C=N/Nc2nncn2N)ccc1OCc1c(C)no[n+]1[O-],n[11.6 µM],n,n,n,7.1µM,n
OCCNC(=S)Nc1ccc2nsnc2c1,n,n,n,n,20µM,n
Cn1cccc1C(=O)N1CCC2(CCCN(c3cccc(-c4ccccc4)c3)C2)CC1,x,n,x,x,x,x
CCS(=O)(=O)Nc1cc2c3c(c1)CCN3C(=O)CC2,n[11.6 µM],79µM,n,n,25µM,n
CC[n+]1c(/C=C2\Sc3ccccc3N2C)ccc2cccc(C)c21,50µM,n,u,13µM,u,28µM
CCOc1ccc2nc3cc(N)ccc3c(N)c2c1,x,22.4µM,x,x,x,x
O=C(COC(=O)C1CC2C=CC1C2)NCc1ccc(F)cc1 (stereo not given),n,n,n,n,n,n
O=c1cc(/C=C/c2ccc([N+](=O)[O-])cc2)c2ccccc2[nH]1,x,n,x,n,n,x
COc1cc(/C=N/NC(=O)c2cc(C3CC3)[nH]n2)ccc1O,n,n,n,n,n,n
O=C(OCc1cc(=O)n2nc(-c3cccs3)sc2n1)c1cccc(Cl)c1,x,n,n,n,u,40µM
CC1CCN(S(=O)(=O)c2ccc3c(c2)CCC(=O)N3CC(=O)Nc2cccc(C#N)c2)CC1,x,n,79µM,n,u,50µM
